Data from PubChem BioAssay (EPA / NIEHS).
Active and inactive are the calls of the source. How the source made its calls: active means hit-call score of the fitted dose curve at least 0.9, where 1 is the maximum; inactive means score below 0.9.

Assays:
[1] = ATG_PBREM_CIS: Attagene CIS-FACTORIAL HepG2 Assay for human Phenobarbital-responsive Enhancer Module (PBREM) (AID 2282955); details: HepG2 PBREM cis-reporter, Attagene multiplexed transcription; actives raise or lower the signal
Procedure, shortened: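 HepG2 cells transiently transfected with multiple cis-regulated reporter transcription units; endogenous factor activity at the PBREM element measured as reporter mRNA 24 h after dosing, via RT-PCR and capillary electrophoresis of fluorescent fragments; bidirectional fitting versus DMSO.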

[2] = target: Paired box protein Pax-6 (Homo sapiens) (UniProt P26367); test: ATG_Pax6_CIS: Attagene CIS-FACTORIAL HepG2 Assay for human Paired Box 6 (PAX6) (AID 2282956); details: HepG2 CIS-FACTORIAL PAX6 reporter transcription, RNA readout; actives raise or lower the signal
Chain of Paired box protein Pax-6 (Homo sapiens) (P26367 whole entry, looked up): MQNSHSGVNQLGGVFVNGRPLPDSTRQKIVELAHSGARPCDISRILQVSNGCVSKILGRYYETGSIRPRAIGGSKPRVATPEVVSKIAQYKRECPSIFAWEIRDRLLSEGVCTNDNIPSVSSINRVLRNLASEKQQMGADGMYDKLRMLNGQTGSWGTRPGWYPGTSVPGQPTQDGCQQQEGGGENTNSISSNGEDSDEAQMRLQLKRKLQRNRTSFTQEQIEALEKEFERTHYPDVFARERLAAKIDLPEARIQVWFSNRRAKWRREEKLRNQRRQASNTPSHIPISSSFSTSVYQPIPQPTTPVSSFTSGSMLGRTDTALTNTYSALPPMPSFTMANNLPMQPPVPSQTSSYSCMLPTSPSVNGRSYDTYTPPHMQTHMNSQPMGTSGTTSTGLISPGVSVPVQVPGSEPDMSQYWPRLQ
Procedure, shortened: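 Read-out is reporter transcript level, measured by RT-PCR with fluorescent primer extension and capillary electrophoresis after 24 h dosing of transfected HepG2 cells. Activity in either direction fitted relative to DMSO control.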

[3] = ATG_PXRE_CIS: Attagene CIS-FACTORIAL HepG2 Assay for human Pregnane X Receptor Element (PXRE) (AID 2282957); details: HepG2 Attagene CIS-FACTORIAL PXRE reporter, mRNA; actives raise or lower the signal
Procedure, shortened: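 Bidirectional activity, baselined to DMSO, derived from reporter mRNA fluorescence (RT-PCR plus capillary electrophoresis) in HepG2 cells bearing cis-promoter reporter units, 24 h exposure.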

[4] = ATG_PPRE_CIS: Attagene CIS-FACTORIAL HepG2 Assay for human Peroxisome Proliferator-activated Response Element (PPRE) (AID 2282958); details: HepG2 PPRE cis-element reporter, Attagene transcription factor profiling; actives raise or lower the signal
Procedure, shortened: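 HepG2 cells transiently transfected with multiplexed cis-element reporter units measure endogenous transcription factor activity. After 24 h compound exposure, reporter mRNA is quantified by RT-PCR, 6-FAM labeling, HpaI digestion and capillary electrophoresis; bidirectional fits are made against DMSO baseline.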

[5] = ATG_RORE_CIS: Attagene CIS-FACTORIAL HepG2 Assay for human RAR-related Orphan Receptor Element (RORE) (AID 2282959); details: HepG2 Attagene cis-factorial RORE reporter, mRNA; actives raise or lower the signal
Procedure, shortened: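 HepG2 cells transiently transfected with multiple cis-element reporter transcription units, exposed to chemical for 24 h. Reporter mRNA quantified by RT-PCR, 6-FAM primer-extension labeling, HpaI digestion and capillary electrophoresis; bidirectional fit versus DMSO baseline.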

[6] = ATG_Sox_CIS: Attagene CIS-FACTORIAL HepG2 Assay for human SRY-box transcription factor (SOX) (AID 2282960); details: HepG2 Attagene cis-factorial SOX reporter, mRNA; actives raise or lower the signal
Procedure, shortened: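 HepG2 cells transiently transfected with cis-element-driven multiple reporter transcription units, dosed 24 h; reporter mRNA measured by RT-PCR, FAM labelling, HpaI digestion and capillary electrophoresis. Bidirectional fit versus DMSO baseline.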

[7] = target: Transcription factor Sp1 (Homo sapiens) (UniProt P08047); test: ATG_Sp1_CIS: Attagene CIS-FACTORIAL HepG2 Assay for human Specificity Protein 1 (Sp1) (AID 2282961); details: HepG2 Sp1 cis-reporter transcription, actives raise or lower the signal
Chain of Transcription factor Sp1 (Homo sapiens) (P08047 whole entry, looked up): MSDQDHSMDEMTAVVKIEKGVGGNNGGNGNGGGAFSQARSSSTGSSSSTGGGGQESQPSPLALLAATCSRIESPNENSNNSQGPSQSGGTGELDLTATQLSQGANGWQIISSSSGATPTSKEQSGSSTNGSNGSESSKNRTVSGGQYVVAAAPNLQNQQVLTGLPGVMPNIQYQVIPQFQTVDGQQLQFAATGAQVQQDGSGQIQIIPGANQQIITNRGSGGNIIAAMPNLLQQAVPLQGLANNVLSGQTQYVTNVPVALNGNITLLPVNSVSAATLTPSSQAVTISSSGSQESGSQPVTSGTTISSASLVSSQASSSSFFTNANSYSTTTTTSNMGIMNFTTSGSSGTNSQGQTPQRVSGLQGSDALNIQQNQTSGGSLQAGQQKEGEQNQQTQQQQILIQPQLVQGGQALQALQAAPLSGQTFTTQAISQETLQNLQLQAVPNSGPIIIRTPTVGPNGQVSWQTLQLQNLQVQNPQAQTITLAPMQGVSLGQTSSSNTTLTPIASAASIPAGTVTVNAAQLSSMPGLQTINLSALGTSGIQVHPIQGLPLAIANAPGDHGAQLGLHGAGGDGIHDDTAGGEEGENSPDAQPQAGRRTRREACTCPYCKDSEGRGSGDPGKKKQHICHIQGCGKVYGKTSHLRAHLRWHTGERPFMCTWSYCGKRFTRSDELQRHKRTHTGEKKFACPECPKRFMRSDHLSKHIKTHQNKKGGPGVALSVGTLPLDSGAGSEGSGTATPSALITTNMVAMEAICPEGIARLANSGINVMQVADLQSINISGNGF
Procedure, shortened: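 HepG2 cells transiently transfected with multiple reporter transcription units driven by cis-regulatory elements; Sp1-responsive reporter mRNA measured 24 h after dosing by RT-PCR and capillary electrophoresis fluorescence, fitted bidirectionally against DMSO baseline.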

[8] = ATG_SREBP_CIS: Attagene CIS-FACTORIAL HepG2 Assay for human Sterol Regulatory Element Binding (SREBP) (AID 2282962); details: HepG2 Attagene cis-factorial SREBP reporter, mRNA; actives raise or lower the signal
Procedure, shortened: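 Endogenous SREBP activity read as cis-element-driven reporter transcript in transiently transfected HepG2, 24 h post-dosing; quantified via RT-PCR plus capillary electrophoresis of fluorescent fragments. Gain or loss of signal fitted relative to DMSO baseline.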

[9] = target: Signal transducer and activator of transcription 3 (Homo sapiens) (UniProt P40763); test: ATG_STAT3_CIS: Attagene CIS-FACTORIAL HepG2 Assay for human Signal Transducer and Activator of Transcription 3 (STAT3) (AID 2282963); details: HepG2, Attagene cis-factorial STAT3 reporter transcription; actives raise or lower the signal
Chain of Signal transducer and activator of transcription 3 (Homo sapiens) (P40763 whole entry, looked up): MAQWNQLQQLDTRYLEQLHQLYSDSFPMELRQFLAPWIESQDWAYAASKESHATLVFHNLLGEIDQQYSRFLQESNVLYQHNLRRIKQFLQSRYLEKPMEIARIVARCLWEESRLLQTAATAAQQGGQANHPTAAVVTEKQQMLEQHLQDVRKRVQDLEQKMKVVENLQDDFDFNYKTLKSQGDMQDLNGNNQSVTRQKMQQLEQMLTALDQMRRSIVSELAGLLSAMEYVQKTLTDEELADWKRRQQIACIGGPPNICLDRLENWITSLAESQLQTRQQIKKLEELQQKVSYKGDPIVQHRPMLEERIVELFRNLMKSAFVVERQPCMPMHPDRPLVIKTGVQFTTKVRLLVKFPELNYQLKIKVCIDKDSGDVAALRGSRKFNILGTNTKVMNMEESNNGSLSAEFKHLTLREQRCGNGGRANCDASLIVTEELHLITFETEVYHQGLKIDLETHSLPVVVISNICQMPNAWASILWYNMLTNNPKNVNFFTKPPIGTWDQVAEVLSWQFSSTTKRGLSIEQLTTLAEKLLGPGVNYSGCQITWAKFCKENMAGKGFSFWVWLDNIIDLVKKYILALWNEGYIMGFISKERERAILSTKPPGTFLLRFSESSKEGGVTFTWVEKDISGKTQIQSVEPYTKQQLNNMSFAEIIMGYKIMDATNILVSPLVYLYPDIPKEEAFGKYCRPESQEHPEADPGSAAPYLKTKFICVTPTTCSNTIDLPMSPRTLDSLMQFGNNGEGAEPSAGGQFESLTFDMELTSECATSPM
Procedure, shortened: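 Uses human liver HepG2 transiently carrying cis-regulated reporter transcription units. Following 24 h dosing, reporter mRNA induction was detected by RT-PCR and capillary electrophoresis, analysed bidirectionally versus DMSO.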

[10] = ATG_TA_CIS: Attagene CIS-FACTORIAL HepG2 Assay for human TA Basal Promoter (AID 2282964); details: HepG2 Attagene CIS-factorial TA basal promoter reporter; actives raise or lower the signal
Procedure, shortened: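 Fluorescence from labelled RT-PCR reporter fragments, separated by capillary electrophoresis, gives the signal. Cells: HepG2 transiently carrying multiple reporter units, 24 h chemical dosing. Gain or loss relative to DMSO.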

Row | Compound | outcome [1] | outcome [2] | outcome [3] | outcome [4] | outcome [5] | outcome [6] | outcome [7] | outcome [8] | outcome [9] | AC50 [3] | AC50 [4] | AC50 [8] | outcome [10] | AC50 [1] | AC50 [2] | AC50 [6] | AC50 [9] | AC50 [10] | AC50 [7]
1 | Nc1cccnc1N | inactive | inactive | inactive | inactive | inactive | inactive | inactive | inactive | inactive |  |  |  |  |  |  |  |  |  | 
2 | CCCCCCCC/C=C\CCCCCCCC(=O)N(C)CC(=O)O | inactive | inactive |  |  | inactive | inactive | inactive |  | inactive | 16 µM (active) | 3.73 µM (active) | 11.1 µM (active) |  |  |  |  |  |  | 
3 | CC(C)OC=O | inactive | inactive | inactive | inactive | inactive | inactive | inactive | inactive | inactive |  |  |  |  |  |  |  |  |  | 
4 | O=C(Cl)c1ccc(Cl)cc1Cl | inactive | inactive |  | inactive | inactive | inactive | inactive | inactive | inactive | 27.3 µM (active) |  |  |  |  |  |  |  |  | 
5 | CCN(CC)c1ccc2c(c1)Oc1cc(N(CC)CC)ccc1C21OC(=O)c2ccccc21 | inactive | inactive |  | inactive | inactive | inactive | inactive |  | inactive | 1.04 µM (active) |  | 17.6 µM (active) |  |  |  |  |  |  | 
6 | CC(=O)c1ccccc1N | inactive | inactive | inactive | inactive | inactive | inactive | inactive | inactive | inactive |  |  |  | inactive |  |  |  |  |  | 
7 | CCOC(=O)CC(=O)C(F)(F)C(F)(F)F | inactive | inactive |  | inactive | inactive | inactive | inactive | inactive | inactive | 75.8 µM (active) |  |  | inactive |  |  |  |  |  | 
8 | Cc1cc(=O)[nH]c(C(C)C)n1 | inactive | inactive | inactive | inactive | inactive | inactive | inactive | inactive | inactive |  |  |  | inactive |  |  |  |  |  | 
9 | CCN(CC)c1ccc(C=O)cc1 | inactive | inactive |  | inactive | inactive | inactive | inactive | inactive | inactive | 27.7 µM (active) |  |  | inactive |  |  |  |  |  | 
10 | O=C1c2ccccc2C(=O)c2c(Cl)cccc21 | inactive | inactive |  | inactive | inactive | inactive | inactive | inactive | inactive | 0.997 µM (active) |  |  |  |  |  |  |  |  | 
11 | Cc1cccc(C)n1 | inactive | inactive | inactive | inactive | inactive | inactive | inactive | inactive | inactive |  |  |  |  |  |  |  |  |  | 
12 | Oc1ccc(C2(c3ccc(O)c(C4CCCCC4)c3)CCCCC2)cc1C1CCCCC1 |  |  |  | inactive | inactive |  | inactive |  |  | 0.175 µM (active) |  | 27 µM (active) |  | 8.53 µM (active) | 14.4 µM (active) | 7.42 µM (active) | 62.4 µM (active) |  | 
13 | CO[Si](C)(CCC(F)(F)C(F)(F)C(F)(F)C(F)(F)C(F)(F)C(F)(F)F)OC | inactive | inactive | inactive | inactive | inactive | inactive | inactive | inactive | inactive |  |  |  | inactive |  |  |  |  |  | 
14 | CCCCCCCCCCCCCCCCC | inactive | inactive |  | inactive | inactive | inactive | inactive | inactive | inactive | 27.2 µM (active) |  |  | inactive |  |  |  |  |  | 
15 | CC(C)(C)c1cc(CCC(=O)NCCCCCCNC(=O)CCc2cc(C(C)(C)C)c(O)c(C(C)(C)C)c2)cc(C(C)(C)C)c1O | inactive | inactive |  | inactive | inactive | inactive | inactive | inactive | inactive | 0.169 µM (active) |  |  | inactive |  |  |  |  |  | 
16 | NCC(F)(F)C(F)(F)C(F)(F)C(F)(F)C(F)(F)C(F)(F)F | inactive | inactive | inactive | inactive | inactive | inactive | inactive | inactive | inactive |  |  |  | inactive |  |  |  |  |  | 
17 | F[Si-2](F)(F)(F)(F)F | inactive | inactive | inactive | inactive | inactive | inactive | inactive | inactive | inactive |  |  |  | inactive |  |  |  |  |  | 
18 | COC(=O)c1ccc(C=O)cc1 | inactive | inactive | inactive | inactive | inactive | inactive | inactive | inactive | inactive |  |  |  | inactive |  |  |  |  |  | 
19 | CCCCCCCCn1sc(Cl)c(Cl)c1=O | inactive | inactive |  | inactive | inactive | inactive | inactive |  | inactive | 4.27 µM (active) |  | 14.5 µM (active) |  |  |  |  |  | 8.12 µM (active) | 
20 | O=S(=O)(O)CCC(F)(F)C(F)(F)C(F)(F)C(F)(F)F | inactive | inactive | inactive | inactive | inactive | inactive | inactive | inactive | inactive |  |  |  | inactive |  |  |  |  |  | 
21 | O=C(O)C(F)(F)C(F)(F)C(F)(F)C(=O)O | inactive | inactive | inactive | inactive | inactive | inactive | inactive | inactive | inactive |  |  |  | inactive |  |  |  |  |  | 
22 | O=C(c1ccccc1)c1ccc(Cl)cc1 |  | inactive |  | inactive | inactive | inactive | inactive | inactive | inactive | 27.5 µM (active) |  |  | inactive | 47.2 µM (active) |  |  |  |  | 
23 | CCn1c2ccccc2c2ccccc21 | inactive | inactive |  | inactive | inactive | inactive |  |  | inactive | 26.2 µM (active) |  | 153 µM (active) | inactive |  |  |  |  |  | 167 µM (active)
24 | CC1=CCC(=O)O1 | inactive | inactive |  | inactive | inactive | inactive | inactive | inactive | inactive | 26.7 µM (active) |  |  | inactive |  |  |  |  |  | 
